# Measured values reported in publication PMC11006913.
# Changes are numbered by the printed parent chain.
# Columns and labels:
# Assay in all cases: PBM; 200 nM protein, PBS
# Details in all cases: dsDNA, one strand shown
# NKX2-4 [1] = biological target: T1, NKX2-4 (Homo sapiens, UniProt Q9H2Z4 175-261, P217L)
# T1 sequence: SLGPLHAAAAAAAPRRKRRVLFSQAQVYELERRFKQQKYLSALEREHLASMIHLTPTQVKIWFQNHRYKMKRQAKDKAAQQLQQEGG
# NKX3-2 [2] = biological target: NKX3-2 (Homo sapiens, UniProt P78367 192-278, P234S)
# NKX3-2 [3] = biological target: NKX3-2 (Homo sapiens, UniProt P78367 192-278)
# NKX2-4 [4] = biological target: T2, NKX2-4 (Homo sapiens, UniProt Q9H2Z4 175-261, T231S)
# T2 sequence: T1 sequence with L43P, T57S
# NKX2-4 [5] = biological target: T3, NKX2-4 (Homo sapiens, UniProt Q9H2Z4 175-261)
# T3 sequence: T1 sequence with L43P
# NKX2-4 [6] = biological target: T4, NKX2-4 (Homo sapiens, UniProt Q9H2Z4 175-261, R246Q)
# T4 sequence: T1 sequence with L43P, R72Q
# NKX2-6 [7] = biological target: T5, NKX2-6 (Homo sapiens, UniProt A6NCS4 118-204, F151L)
# T5 sequence: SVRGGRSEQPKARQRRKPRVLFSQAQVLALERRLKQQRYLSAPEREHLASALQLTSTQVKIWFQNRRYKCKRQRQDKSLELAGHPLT
# VAX1 [8] = biological target: VAX1 (Homo sapiens, UniProt Q5SQQ9 86-172)
# VAX1 [9] = biological target: VAX1 (Homo sapiens, UniProt Q5SQQ9 86-172, T142I)
# VAX1 [10] = biological target: VAX1 (Homo sapiens, UniProt Q5SQQ9 86-172, K157R)
# VENTX = biological target: T6, VENTX (Homo sapiens, UniProt O95231 78-163, R121Q)
# T6 sequence: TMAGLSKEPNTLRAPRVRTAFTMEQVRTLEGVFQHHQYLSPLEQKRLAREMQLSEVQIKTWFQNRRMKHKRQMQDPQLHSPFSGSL
# NKX2-6 [11] = biological target: T7, NKX2-6 (Homo sapiens, UniProt A6NCS4 118-204, R150C)
# T7 sequence: T5 sequence with R33C, L34F
# NKX3-2 (Homo sapiens, UniProt P78367 192-278, P234S), sequence (P78367 192-278 P234S): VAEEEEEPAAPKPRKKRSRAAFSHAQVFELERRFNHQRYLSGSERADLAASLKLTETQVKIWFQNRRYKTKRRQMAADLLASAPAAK
# VAX1 (Homo sapiens, UniProt Q5SQQ9 86-172), sequence (Q5SQQ9 86-172): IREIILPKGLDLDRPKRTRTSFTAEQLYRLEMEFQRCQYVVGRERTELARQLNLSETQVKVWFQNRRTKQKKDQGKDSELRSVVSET
# NKX3-2 (Homo sapiens, UniProt P78367 192-278), sequence (P78367 192-278): as the sequence (P78367 192-278 P234S) above, with S43P counted along it
# VAX1 (Homo sapiens, UniProt Q5SQQ9 86-172, K157R), sequence (Q5SQQ9 86-172 K157R): as the sequence (Q5SQQ9 86-172) above, with K72R counted along it
# VAX1 (Homo sapiens, UniProt Q5SQQ9 86-172, T142I), sequence (Q5SQQ9 86-172 T142I): as the sequence (Q5SQQ9 86-172) above, with T57I counted along it
sequence,measurement,setting,value
CACTCAAA,binding signal,NKX2-4 [1],"12.4 upbm affinity estimate (log intensity, higher = more binding, comparable within an allelic series)"
same,binding signal,NKX3-2 [2],"12.3 upbm affinity estimate (log intensity, higher = more binding, comparable within an allelic series)"
same,binding signal,NKX3-2 [3],"12.3 upbm affinity estimate (log intensity, higher = more binding, comparable within an allelic series)"
CACTTCAC,binding signal,NKX2-4 [1],"12.5 upbm affinity estimate (log intensity, higher = more binding, comparable within an allelic series)"
same,binding signal,NKX2-4 [4],"12.8 upbm affinity estimate (log intensity, higher = more binding, comparable within an allelic series)"
same,binding signal,NKX2-4 [5],"12.3 upbm affinity estimate (log intensity, higher = more binding, comparable within an allelic series)"
same,binding signal,NKX2-4 [6],"12.9 upbm affinity estimate (log intensity, higher = more binding, comparable within an allelic series)"
same,binding signal,NKX2-6 [7],"10.7 upbm affinity estimate (log intensity, higher = more binding, comparable within an allelic series)"
CGGTCGAC,binding signal,NKX2-4 [1],"9.4 upbm affinity estimate (log intensity, higher = more binding, comparable within an allelic series)"
same,binding signal,NKX2-4 [4],"9.24 upbm affinity estimate (log intensity, higher = more binding, comparable within an allelic series)"
same,binding signal,NKX2-4 [5],"9.3 upbm affinity estimate (log intensity, higher = more binding, comparable within an allelic series)"
same,binding signal,NKX2-4 [6],"9.39 upbm affinity estimate (log intensity, higher = more binding, comparable within an allelic series)"
same,binding signal,VAX1 [8],"7.17 upbm affinity estimate (log intensity, higher = more binding, comparable within an allelic series)"
same,binding signal,VAX1 [9],"7.28 upbm affinity estimate (log intensity, higher = more binding, comparable within an allelic series)"
same,binding signal,VAX1 [10],"7.34 upbm affinity estimate (log intensity, higher = more binding, comparable within an allelic series)"
AGACTGAC,binding signal,NKX2-4 [1],"9.52 upbm affinity estimate (log intensity, higher = more binding, comparable within an allelic series)"
same,binding signal,NKX2-4 [4],"9.58 upbm affinity estimate (log intensity, higher = more binding, comparable within an allelic series)"
same,binding signal,NKX2-4 [5],"9.63 upbm affinity estimate (log intensity, higher = more binding, comparable within an allelic series)"
same,binding signal,NKX2-4 [6],"9.64 upbm affinity estimate (log intensity, higher = more binding, comparable within an allelic series)"
ATCACACC,binding signal,NKX2-4 [1],"9.96 upbm affinity estimate (log intensity, higher = more binding, comparable within an allelic series)"
same,binding signal,NKX2-4 [4],"9.93 upbm affinity estimate (log intensity, higher = more binding, comparable within an allelic series)"
same,binding signal,NKX2-4 [5],"9.81 upbm affinity estimate (log intensity, higher = more binding, comparable within an allelic series)"
same,binding signal,NKX2-4 [6],"9.96 upbm affinity estimate (log intensity, higher = more binding, comparable within an allelic series)"
CGGCTGTA,binding signal,NKX2-4 [1],"9.81 upbm affinity estimate (log intensity, higher = more binding, comparable within an allelic series)"
same,binding signal,NKX2-4 [4],"9.8 upbm affinity estimate (log intensity, higher = more binding, comparable within an allelic series)"
same,binding signal,NKX2-4 [5],"9.77 upbm affinity estimate (log intensity, higher = more binding, comparable within an allelic series)"
same,binding signal,NKX2-4 [6],"9.94 upbm affinity estimate (log intensity, higher = more binding, comparable within an allelic series)"
ACCATTAG,binding signal,VENTX,"11.7 upbm affinity estimate (log intensity, higher = more binding, comparable within an allelic series)"
CCCTGCAG,binding signal,NKX2-4 [1],"9.9 upbm affinity estimate (log intensity, higher = more binding, comparable within an allelic series)"
same,binding signal,NKX2-4 [4],"9.92 upbm affinity estimate (log intensity, higher = more binding, comparable within an allelic series)"
same,binding signal,NKX2-4 [5],"9.89 upbm affinity estimate (log intensity, higher = more binding, comparable within an allelic series)"
same,binding signal,NKX2-4 [6],"9.93 upbm affinity estimate (log intensity, higher = more binding, comparable within an allelic series)"
AACGCTGG,binding signal,NKX2-4 [1],"9.65 upbm affinity estimate (log intensity, higher = more binding, comparable within an allelic series)"
same,binding signal,NKX2-4 [4],"9.71 upbm affinity estimate (log intensity, higher = more binding, comparable within an allelic series)"
same,binding signal,NKX2-4 [5],"9.67 upbm affinity estimate (log intensity, higher = more binding, comparable within an allelic series)"
same,binding signal,NKX2-4 [6],"9.82 upbm affinity estimate (log intensity, higher = more binding, comparable within an allelic series)"
AGTATCTC,binding signal,NKX2-4 [1],"11.5 upbm affinity estimate (log intensity, higher = more binding, comparable within an allelic series)"
same,binding signal,NKX2-4 [5],"11.4 upbm affinity estimate (log intensity, higher = more binding, comparable within an allelic series)"
same,binding signal,NKX2-4 [6],"11.6 upbm affinity estimate (log intensity, higher = more binding, comparable within an allelic series)"
ACAAGTAC,binding signal,NKX2-4 [1],"12.5 upbm affinity estimate (log intensity, higher = more binding, comparable within an allelic series)"
same,binding signal,NKX2-4 [4],"12.9 upbm affinity estimate (log intensity, higher = more binding, comparable within an allelic series)"
same,binding signal,NKX2-6 [11],"11.6 upbm affinity estimate (log intensity, higher = more binding, comparable within an allelic series)"
same,binding signal,NKX2-4 [6],"12.9 upbm affinity estimate (log intensity, higher = more binding, comparable within an allelic series)"
AAAGAGGC,binding signal,NKX2-4 [1],"11.7 upbm affinity estimate (log intensity, higher = more binding, comparable within an allelic series)"
same,binding signal,NKX2-4 [4],"11.9 upbm affinity estimate (log intensity, higher = more binding, comparable within an allelic series)"
same,binding signal,NKX2-4 [5],"11.6 upbm affinity estimate (log intensity, higher = more binding, comparable within an allelic series)"
same,binding signal,NKX2-4 [6],"11.9 upbm affinity estimate (log intensity, higher = more binding, comparable within an allelic series)"
CTGAAAAG,binding signal,NKX2-4 [1],"11 upbm affinity estimate (log intensity, higher = more binding, comparable within an allelic series)"
same,binding signal,NKX2-4 [5],"10.8 upbm affinity estimate (log intensity, higher = more binding, comparable within an allelic series)"
same,binding signal,NKX2-4 [6],"11.1 upbm affinity estimate (log intensity, higher = more binding, comparable within an allelic series)"
CCGAGACG,binding signal,NKX2-4 [1],"9.51 upbm affinity estimate (log intensity, higher = more binding, comparable within an allelic series)"
same,binding signal,NKX2-4 [4],"9.47 upbm affinity estimate (log intensity, higher = more binding, comparable within an allelic series)"
same,binding signal,NKX2-4 [5],"9.47 upbm affinity estimate (log intensity, higher = more binding, comparable within an allelic series)"
same,binding signal,NKX2-4 [6],"9.44 upbm affinity estimate (log intensity, higher = more binding, comparable within an allelic series)"
ACTCTTAT,binding signal,NKX2-4 [1],"12.2 upbm affinity estimate (log intensity, higher = more binding, comparable within an allelic series)"
same,binding signal,NKX2-4 [4],"12.5 upbm affinity estimate (log intensity, higher = more binding, comparable within an allelic series)"
same,binding signal,NKX2-4 [5],"12.1 upbm affinity estimate (log intensity, higher = more binding, comparable within an allelic series)"
same,binding signal,NKX2-4 [6],"12.5 upbm affinity estimate (log intensity, higher = more binding, comparable within an allelic series)"
CGGCGTTA,binding signal,NKX2-4 [1],"9.81 upbm affinity estimate (log intensity, higher = more binding, comparable within an allelic series)"
same,binding signal,NKX2-4 [4],"9.61 upbm affinity estimate (log intensity, higher = more binding, comparable within an allelic series)"
same,binding signal,NKX2-4 [5],"9.82 upbm affinity estimate (log intensity, higher = more binding, comparable within an allelic series)"
same,binding signal,NKX2-4 [6],"9.89 upbm affinity estimate (log intensity, higher = more binding, comparable within an allelic series)"
ATCCACTC,binding signal,NKX2-4 [1],"12.4 upbm affinity estimate (log intensity, higher = more binding, comparable within an allelic series)"
same,binding signal,NKX3-2 [2],"12.5 upbm affinity estimate (log intensity, higher = more binding, comparable within an allelic series)"
ACACTCAA,binding signal,NKX2-4 [1],"12.5 upbm affinity estimate (log intensity, higher = more binding, comparable within an allelic series)"
same,binding signal,NKX2-4 [4],"12.8 upbm affinity estimate (log intensity, higher = more binding, comparable within an allelic series)"
same,binding signal,NKX2-4 [5],"12.3 upbm affinity estimate (log intensity, higher = more binding, comparable within an allelic series)"
same,binding signal,NKX2-4 [6],"12.8 upbm affinity estimate (log intensity, higher = more binding, comparable within an allelic series)"
same,binding signal,NKX2-6 [7],"10.6 upbm affinity estimate (log intensity, higher = more binding, comparable within an allelic series)"
